# Experimental data taken from PubChem BioAssay AID1745846 (National Center for Advancing Translational Sciences (NCATS), 2022).
# About 30 (2%) of roughly 1,400 compounds were called active. Roughly 15% stayed inconclusive and do not appear here. The sample as a whole holds a higher share of actives than the screen did. Values without a mark were called inactive. Calls follow the shape of the dose curve; as a rule, active = well fitted inhibition curve with a large enough effect; inconclusive = small, poorly fitted or top-dose-only effect; inactive = flat fitted curve, though single readings scatter.
# Assay: Firefly Luciferase Counterscreen for Inhibitors of ATXN expression
# Settings: luminescence; series mostly up to 57.5 µM; activity change, negative = inhibition: at the top concentration
# Source text: University of Utah School of Medicine, Salt Lake City, Utah
# Spinocerebellar ataxia type 2 (SCA2) is a multisystem neurodegenerative disease caused by a dominantly acting mutation leading to expansion of a polyQ domain in the ataxin-2 protein (ATXN2). SCA2 patients develop progressive ataxia and later lose function in other neuronal systems. Prominent parkinsonian signs develop in some patients. Like many neurodegenerative disorders, no symptomatic or disease-modifying treatments are known.
# The primary objective of the proposed research is to identify compounds inhibiting ATXN2 expression and to test them for efficacy in SCA2 mouse models. We have developed a cell-based assay paired with an in vivo mouse model using identical luciferase expression constructs. This approach takes advantage of an ATXN2-luciferase transgene, with the luciferase gene flanked by the upstream and downstream portions of the ATXN2 gene. Here we describe a 5-7 dose quantitative high thoroughput screen (qHTS) for compounds lowering ATXN2 expression. We screened the NIH Molecular Libraries Small Molecule Repository (MLSMR) and NCGC's mechanistically annotated (MIPE) and drug repurposing (NPC) collections of compounds for lowering expression of an ATXN2-luciferase reporter in HEK-293 cells. The assay is a multiplexed cell viability assay to ensure target reduction in the absence of cytotoxicity. Secondary qHTS assays included a CMV-luciferase reporter expressed in HEK-293 cells as well as a biochemical assay using recombinant luciferase to detect inhibitors of the reporter enzyme. Compounds that inhibit ATXN2 expression but is not cytotoxic were selected for confirmatory and secondary screens.
# PROTOCOL TABLE (as described by Inglese J, Shamu CE and Guy RK. 2007)
# SEQUENCE No. (e.g., 1, 2, 3, etc.); […] (e.g., Cells, Incubation, Reagent, etc.); VALUE; DESCRIPTION.
# 2; Compounds; 23 nL; Kalypsis pintool (Wako USA) equipped with a 1536-well pin head.
# 3; Enzyme; 1 uL; recombinant firefly luciferase (prepared in 50 mM Tris HCl pH7.5, 10 mM MgCl2, 0.05% BSA, 0.01% Tween20) at final concentration of 10 nM. Wells containing buffer only were used as control (set as 100% inhibition when normalizing data).
# 4; Incubation; 10 min; room temperature.
# 5; Detection; Luminescence; Viewlux plate reader (PerkinElmer).
# NOTES (numbers refer to Sequence numbers above)
# 1. Luciferase substrate is added to 1536 well, Greiner white assay plate. Evaporation was prevented by covering assay plates with metal lids containing holes to allow gas diffusion.
# 2. Compounds were added in a dose response manner with the final concentrations of 57, 11.4, 2.28, 0.46, 0.091, 0.018, 0.0037 uM. Vehicle-only plates, with DMSO being pin-transferred to columns 5-48, were inserted uniformly at the beginning and the end of each library to monitor and record any shifts in assay performance.
# 3. Recombinant firefly luciferase (10 nM final concentration) is added to the assay plate.
# 5. End-point luminescence is then measured on the Viewlux (PerkinElmer) imager equipped with a clear emission filter using a 2 sec exposure.
# Inglese J, Shamu CE and Guy RK, Reporting data from high throughput screening of small molecule libraries, Nature Chemical Biology, 2007, 3(8): 438-441. doi.org/10.1038/nchembio0807-438.
# % is scaled to controls: 0 for no effect and ±100 for the full control effect; potency is read from the fitted curve at half-maximal effect.
Structure (SMILES),"activity change, negative = inhibition",Potency
CN1CCN(c2cc(-c3cc(O)c4ncccc4c3)ccn2)CC1,-1.23%,–
CN(C)CCNc1ccc(CO)c2sc3ccc(O)cc3c(=O)c12,-5.83%,–
CC1(C)Cc2ccccc2C2=NNC(=O)C2=N1,-3.52%,–
O=C(Nc1cccc(Br)c1)c1cccc(OC(=S)N2CCOCC2)c1,-13.5%,–
C[C@@H](CN1C2=NC[C@H](Cc3ccccc3)N2C[C@H]1Cc1ccc(O)cc1)NC(=O)CCC1CCCCC1,1.67%,–
O=C(Nc1nc(-c2ccccn2)cs1)Nc1ccc(F)cc1F,–,25.1 µM (active)
CC[n+]1c(/C=C/N(C)c2ccccc2)oc2ccc(F)cc21,2.57%,–
CCC(c1nnnn1C1CCCC1)N(Cc1cccs1)Cc1cc2cc(C)ccc2[nH]c1=O (stereo unspecified),2.95%,–
CCCCOc1ccc(CSC(=N)N)cc1Cl,-4.4%,–
O=C(CN1C(=O)c2ccccc2S1(=O)=O)c1ccc(Cl)cc1Cl,–,0.562 µM (active)
OC(CNCCc1ccccc1)COc1ccc(OCC(O)CNCCc2ccccc2)cc1 (stereo unspecified),3.74%,–
Cc1ccc(Cl)cc1N1CCN(C(=O)CCS(=O)(=O)c2ccc3c(c2)NC(=O)CO3)CC1,2.23%,–
Clc1ccc2nc(-c3ccccn3)c(Nc3ccc4c(c3)OCO4)n2c1,-0.752%,–
COc1ccc(CNC(=O)Nc2nc(C(N)Cc3ccc(Cl)cc3)cs2)cc1 (stereo unspecified),-1.52%,–
CCOC(=O)c1c(C)nn(-c2ccc(NC(=O)c3cccs3)cc2)c1C,-9.56%,–
O=C(CNC(=O)c1ccc(F)cc1)N/N=C/c1cc(Br)ccc1OC(=O)/C=C/c1ccco1,-1.3%,–
CCn1c2ccccc2c2cc(/C=N/NC(=O)c3ccccc3)ccc21,-10%,–
CCOC(=O)CSc1cccc2cccnc12,-10.6%,–
NC(c1csc(NC(=O)c2cccc(OC(F)(F)F)c2)n1)c1ccccc1Cl (stereo unspecified),-0.688%,–
OC[C@@H]1CN(Cc2ccc(-c3ccccc3)cc2)C[C@H](n2cnc3c(Nc4ccccc4)ncnc32)O1,1.15%,–
Oc1ccccc1C(Nc1nccs1)c1ccc2cccnc2c1O (stereo unspecified),-4.63%,–
CC(=O)Nc1cccc(-c2ccnc3c2CC(C)(C(=O)Nc2ccc(Cl)cc2)O3)c1 (stereo unspecified),-2.94%,–
COc1cc2nc(N(C)C)nc(N)c2cc1OC,-5.16%,–
CC(=O)NC(c1ccccc1)c1cc(Cl)c2cccnc2c1O (stereo unspecified),-12.7%,–
Clc1ccc2c(NCc3ccccc3)ccnc2c1,-5.63%,–
O=[N+]([O-])c1cc(Cl)c(O)c2ncccc12,-17.6%,–

Structure (SMILES),"activity change, negative = inhibition",Potency
O=S(=O)(c1ccc(F)cc1)c1snnc1-c1ccccc1,1.44%,–
O=[N+]([O-])c1ccc(NC(c2ccccc2)c2ccc3cccnc3c2O)cc1 (stereo unspecified),0.892%,–
S=C(NCc1cccnc1)Nc1ccc(Oc2ccc(Cl)cc2)cc1,-0.796%,–
C=CCc1cccc(/C=N/NC(=O)CCC(=O)Nc2ccc(F)cc2)c1O,2.3%,–
O=C(Nc1ccccc1C(=O)Nc1nnc(C(F)(F)F)s1)c1ccccc1Cl,–,22.4 µM (active)
O=C(Nc1nc2cc(Cl)ccc2s1)C1CCCN(S(=O)(=O)c2cccc3cccnc23)C1 (stereo unspecified),-4.41%,–
CCN1C(=O)/C(=C/c2nc3ccccc3c(=O)n2-c2ccccc2)c2ccccc21,0.962%,–
CS(=O)(=O)c1ccc(Nc2nc(C(N)Cc3ccc(Cl)cc3)cs2)cc1 (stereo unspecified),0.635%,–
CC(CCc1ccccc1)NC(=O)c1ccc(C(=O)NC(C)CCc2ccccc2)cc1 (stereo unspecified),1.04%,–
CC1(C)C(C=C(Cl)Cl)C1C(=O)Nc1ccc([N+](=O)[O-])cc1 (stereo unspecified),-1%,–
COC(=O)c1cc(NC(=O)c2cc(-c3ccc(C(F)(F)F)cc3)oc2C(F)(F)F)ccc1N1CCOCC1,-5.33%,–
COc1ccc(C(NC(C)=O)c2cc(Cl)c3cccnc3c2O)cc1OC (stereo unspecified),-18.1%,–
NC(=O)c1cccc(-c2ccnc3c2CC(C(=O)Nc2cccc(Oc4ccccc4)c2)O3)c1 (stereo unspecified),-7.75%,–
Cc1cccn2c(=O)c(/C=C(\C#N)C(N)=O)c(N3CCN(c4cccc(Cl)c4)CC3)nc12,0.85%,–
Cc1nc2c(OCc3ccc(C#N)cc3)cccn2c1N(C)Cc1cccs1,0.28%,–
O=C(N/N=C/c1sc(N2CCOCC2)nc1-c1ccccc1)c1ccccc1O,-18.3%,–
COc1ccc(-c2cnc3c(NC=O)cc(-c4ccccc4OC)cn23)cc1OC,-3.03%,–
COc1cccc2c1C1COC3C4CC(C(=O)O)C(C(C2)N13)N4C (stereo unspecified),2.05%,–
CN(c1ccccc1)S(=O)(=O)c1cccc(NC(=O)c2cc(=O)c3ccccc3o2)c1,-0.345%,–
COc1cccc(S(=O)(=O)NCc2ccc(C(=O)Nc3cccc(Cl)c3)cc2)c1,-2.18%,–
Cc1cc2oc3cc(NCCC4CCCN4C)ccc3c(=O)c2cc1C (stereo unspecified),–,10 µM (active)
CNC(=O)c1sc(N2N=C3/C(=C/c4ccccc4)CCCC3C2c2ccccc2)nc1C (stereo unspecified),-2.34%,–
S=C(Nc1cc(Cl)ccc1Oc1ccccc1)N1CCN(c2ccccn2)CC1,-1.6%,–
NC(Cc1ccc(C(F)(F)F)cc1)c1csc(Nc2ccc(C(=O)c3ccccc3)cc2)n1 (stereo unspecified),0.547%,–
NC(Cc1ccc(F)cc1)c1csc(NC(=O)NC(c2ccccc2)c2ccccc2)n1 (stereo unspecified),2.44%,–
